Assay outcomes: PubChem BioAssay, National Center for Advancing Translational Sciences (NCATS)
The sample as a whole holds a higher share of hits than the screen did.
G9a block – G9a (human) methyltransferase inhibition | G9a H3K9 monomethylation, AlphaScreen, 2 h | Potency, µM (highest dose often 102 µM), hits mostly inhibitors | 350,000 compounds, 8.8% hits | AID 504332; further: nearly all actives have a fitted effect of over 75% in size
Target sequence (Q96KQ7 913-1193 limits assumed): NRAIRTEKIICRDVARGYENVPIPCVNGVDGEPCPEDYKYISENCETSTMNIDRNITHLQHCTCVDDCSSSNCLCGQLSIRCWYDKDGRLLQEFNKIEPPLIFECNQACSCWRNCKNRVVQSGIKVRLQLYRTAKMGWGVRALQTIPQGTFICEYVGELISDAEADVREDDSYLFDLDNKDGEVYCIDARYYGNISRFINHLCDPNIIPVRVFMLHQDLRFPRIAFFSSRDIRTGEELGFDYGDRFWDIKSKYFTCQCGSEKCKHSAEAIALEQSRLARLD
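Chemiluminescent proximity detection of H3K9 monomethylation, read after 10 min bead incubation in the dark. Reaction: 20 nM G9a, 500 nM biotin-H3K9 peptide, 20 uM SAM cofactor, 2 h, room temperature, following 15 min enzyme-compound preincubation.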
Sfp inh – Sfp phosphopantetheinyl transferase inhibition; 310,000 compounds, 3.5% hits; Biochemical Sfp PPTase activity, qHTS; Potency, µM, hits mostly inhibitors; AID 1490; Q9F4F7;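 further: the enzyme is Sfp with the accession as filed and its product quenches rhodamine fluorescence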
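Fluorescence-quenching assay: 15 nM Sfp-PPTase preincubated 15 min at room temperature with compound, then 5 uM rhodamine-CoA and 12.5 uM BHQ-2-labelled YbbR peptide added. Fluorescence (ex 525/em 598 nm) read at start and after 30 min; difference gives rate.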
VDR inh – inhibitors of human vitamin D receptor; VDR-SRC2-3 peptide fluorescence polarization, 2 h; P11473; AID 504847; 400,000 compounds, 0.93% hits; Potency, µM, hits mostly inhibitors
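Fluorescence polarization assay measuring small-molecule disruption of VDR binding to the coregulator peptide SRC2-3. Compounds were pin-transferred (23 nl) into the reagent mix and incubated 2 h at room temperature before reading.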
ALOX12 inh – ALOX12 (human) lipoxygenase inhibition. P18054. purified 12hLO, xylenol orange hydroperoxide absorbance. Potency, µM (series often up to 108 µM), usual class: inhibitors. 580,000 compounds, 1.1% hits
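Purified human 12hLO (150 nM final) in 25 mM Hepes, 0.01% Triton X-100, pH 7.0 was preincubated 15 min at room temperature with compound. Then 40 uM arachidonic acid was added, 30 min. Hydroperoxide was read by Fe-XO absorbance ratio 573/405 nm.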
Glioma ERSR ind – induces the endoplasmic reticulum stress response in human glioma cells; U87-MG GRP78 promoter luciferase reporter, 16 h; 420,000 compounds, 0.02% hits; AID 602332; Potency, µM, usual class: activators; further: series mostly up to about 76 µM; nearly all actives have a fitted effect of over 35% in size
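ERSR induction read as luciferase luminescence (Bright-Glo, 10 min at room temperature) in stably transfected human U87-MG glioma cells exposed to compounds for 16 h, using GRP78 as sensor.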
Of the large screens only hits and unclear results are named; the others gave an inactive call; ! = not active in a repeat. The call rests on the fitted dose curve; in most records, active means well fitted curve in the direction sought with a large enough effect; inconclusive means small, poorly fitted or top-dose-only effect, or another doubt; inactive means no such curve, though single readings can be large; an effect the other way counts as inactive or inconclusive.

Cn1ccnc1Sc1cc(NCCCO)c([N+](=O)[O-])c2nonc12	G9a block 56µM, Sfp inh inconclusive, VDR inh 20µM
CCc1ccc(NC(=O)c2cnc(N3CCOCC3)c3ccccc23)cc1	none (no result: G9a block, Sfp inh, VDR inh, Glioma ERSR ind)
CCCN(CCC)C(=O)c1ccc2c(c1)S(=O)(=O)c1ccccc1C2=O	G9a block 79µM
Cn1c2c(c3cc(F)ccc31)CN(C(=O)Nc1cccc(Cl)c1)CC2	none (no result: G9a block, Sfp inh, VDR inh, Glioma ERSR ind)
Cc1ccc(Cn2c(CCCOc3ccc(Cl)cc3Cl)n[nH]c2=S)cc1	ALOX12 inh 16µM (no result: G9a block, Sfp inh, VDR inh, Glioma ERSR ind)
COc1ccc(/C=C/c2nc3cc(Cl)ccc3o2)cc1OC	none (no result: G9a block, Sfp inh, VDR inh, Glioma ERSR ind)
COc1ccc2[nH]cc(CC(=O)O)c2c1	none
O=C(CCc1ccc(O)c(O)c1)N/N=C/c1cc2c(cc1[N+](=O)[O-])OCO2	G9a block 3.5µM, Sfp inh 40µM, ALOX12 inh inconclusive
Cc1ccc(S(=O)(=O)N2CCCC2)cc1[N+](=O)[O-]	none
COc1ccc(C(NC(=O)CN2C(=O)NC3(CCc4ccccc43)C2=O)c2ccc(OC)cc2)cc1 (stereo not given)	G9a block 50µM (no result: Sfp inh)
CCC(=O)Nc1ccc(C2=Nn3c(nnc3C(C)C)SC2)cc1	G9a block 14µM, Sfp inh inconclusive, ALOX12 inh inconclusive
Cn1ccnc1SCC(=O)c1ccc(Br)cc1	G9a block 50µM
COc1cccc(C2c3cc4c(cc3OC(N3CCOCC3)C2C)OCO4)c1O (stereo not given)	ALOX12 inh 32µM (no result: G9a block, Sfp inh)
C[S+](=O)([O-])N1CC2(Cc3ccccc31)CN(C(=O)c1ccccc1Cl)C2	none (no result: G9a block, Sfp inh, VDR inh, Glioma ERSR ind)
CC(C)C(NC(=O)c1nn(C)c(=O)c2ccccc12)c1ccccc1 (stereo not given)	none (no result: G9a block, Sfp inh, VDR inh, Glioma ERSR ind)
CC(C)c1ccc(OCC(O)CN2CCN(c3ccc(F)cc3)CC2)cc1 (stereo not given)	G9a block 10µM (no result: Sfp inh)
Cn1c(=O)[nH]c(=O)c2c1nc(N1CCN(CC(N)=O)CC1)n2Cc1ccccc1Cl	none (no result: G9a block, Sfp inh, VDR inh, Glioma ERSR ind)
COc1ccc(-n2c(C)c(C(=O)O)c3cc(OC)ccc32)cc1	none (no result: G9a block, Sfp inh, VDR inh, Glioma ERSR ind)
COc1ccc(C2C=C(c3ccc(F)cc3)Nc3nnnn32)cc1OCc1ccccc1 (stereo not given)	none (no result: G9a block, Sfp inh, VDR inh, Glioma ERSR ind)
Cc1c(-c2ccccc2F)[nH]c2ccc(CNC(=O)C3CCNC3)cc12 (stereo not given)	none (no result: G9a block, Sfp inh, VDR inh, Glioma ERSR ind)
O=[N+]([O-])c1cc2c(cc1/C=N\NS(=O)(=O)c1ccccc1)OCO2	G9a block 4µM
CCN(CC)CCCN(C/C=C/c1ccccc1)C/C=C/c1ccccc1	ALOX12 inh 0.708µM (no result: G9a block, Sfp inh, VDR inh, Glioma ERSR ind)
Cc1cn([C@H]2C[C@H](O)[C@@H](CNS(=O)(=O)N3CCCC3)O2)c(=O)[nH]c1=O	ALOX12 inh 7.9µM (no result: G9a block, Sfp inh, VDR inh)
CCN(CC)C(=O)c1sc(NC(=S)N2CCN(C(=O)C3CCCO3)CC2)c(C(=O)OC)c1C (stereo not given)	G9a block 50.1µM
CSc1nc2c(c(=O)n1C)SC(C)C2 (stereo not given)	Sfp inh 50µM
COc1ccccc1C1C([N+](=O)[O-])=CC([N+](=O)[O-])=CN1C (stereo not given)	G9a block inconclusive
O=C(OCc1ccc([N+](=O)[O-])cc1)C1(c2cccc(F)c2)CCCC1	none (no result: G9a block, Sfp inh, VDR inh, Glioma ERSR ind)
COC(=O)/C(=C/c1cccc([N+](=O)[O-])c1)C(C)=O	none (no result: G9a block, Sfp inh, VDR inh, Glioma ERSR ind)
COc1ccc(-n2cc(-c3ccccc3)[nH]c2=S)c(OC)c1	G9a block inconclusive, Sfp inh inconclusive, ALOX12 inh inconclusive
COc1ccc(C(O)Cn2ccsc2=NC(C)=O)cc1 (stereo not given)	G9a block 50µM, ALOX12 inh inconclusive
CN1/C(=C/C(=O)C(F)(F)C(F)(F)C(F)(F)F)Sc2ccccc21	none (no result: G9a block, Sfp inh, VDR inh, Glioma ERSR ind)
CCC1CCCCN1CCCNC(=O)c1c(O)nc2ccccn2c1=O (stereo not given)	G9a block 79.4µM
Cc1ccc2nc(SC(C)C(=O)N3CCCCC3)[nH]c2c1 (stereo not given)	none
N=c1c(C(=O)NCc2ccco2)cc2c(=O)n3ccccc3nc2n1Cc1ccccc1	none
S=C(Nc1ccccc1Cl)Nc1ccc(Cl)cc1Cl	ALOX12 inh inconclusive
Cc1nnsc1C(=O)NNc1c(Cl)cccc1Cl	G9a block 8.91µM, ALOX12 inh inconclusive
Cc1ccc(C)c(N2CCN(C(=O)c3ccc(Cn4c(=S)[nH]c5ccc(N6CCOCC6)cc5c4=O)cc3)CC2)c1	G9a block 40µM, ALOX12 inh inconclusive
O=C1CSC(=S)N1/N=C/c1cccnc1	G9a block 7.1µM, Sfp inh inconclusive
CC(=O)Nc1ccc(NC(=O)c2nccnc2C(=O)O)cn1	ALOX12 inh inconclusive
CCOc1ccc(C2CCCN2S(=O)(=O)Cc2ccc(F)cc2)cc1 (stereo not given)	none (no result: G9a block, Sfp inh, VDR inh, Glioma ERSR ind)
Cc1ccc(-c2[nH]c3ccccc3c2C=O)cc1	none (no result: G9a block, Sfp inh, VDR inh, Glioma ERSR ind)
